Screening results (PubChem BioAssay)
Cy5 interf NS3h – Cy5 fluorescence quenchers or enhancers, artefact control for HCV NS3 helicase inhibitor project, biochemical, ChemBridge library, Cy5 readout; Cy5-dT15 DNA with NS3h, fluorescence interference; actives lie on both sides; signal over control mean, under 1 quenches; fluorescence interference ratio at 100 µM; actives 6% (n = 16,000); AID 720488, 2013;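 active means compound fluorescence over control fluorescence at most 0.8, a quencher, or at least a set upper limit, an enhancer; inactive means ratio between 0.8 and the set upper limit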
HCV NS3h FP – HCV NS3 helicase inhibitors, primary screen, biochemical, fluorescence polarization, ChemBridge library. NS3h Cy5-dT15 DNA binding. inhibition, % at 100 µM. actives 1.6% (n = 16,000). AID 687043, 2013;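 active means inhibition above the average over every tested compound plus 3 SD, cut at about 40% in these data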
HCV NS3h conf – HCV NS3 helicase inhibitors, retest, confirmation, biochemical, fluorescence polarization, ChemBridge library | shares compounds with HCV NS3h FP | inhibition, % at 100 µM | NS3h binding to Cy5-dT15 DNA | AID 720485, 2013 | actives 20% (n = 240);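 active means percent inhibition of 50% or more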
SSB FP counter – E. coli SSB-DNA binding inhibitors, counter-screen for HCV NS3 helicase inhibitor project, biochemical, fluorescence polarization, selected ChemBridge compounds | shares compounds with HCV NS3h FP | E. coli SSB binding Cy5-dT15 | inhibition, % at 100 µM | actives 40% (n = 240);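 active means inhibition of at least 50%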;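 further: displacers lower Cy5 polarization so higher inhibition means more SSB displaced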
Target sequence (P0AGE0 whole entry, looked up): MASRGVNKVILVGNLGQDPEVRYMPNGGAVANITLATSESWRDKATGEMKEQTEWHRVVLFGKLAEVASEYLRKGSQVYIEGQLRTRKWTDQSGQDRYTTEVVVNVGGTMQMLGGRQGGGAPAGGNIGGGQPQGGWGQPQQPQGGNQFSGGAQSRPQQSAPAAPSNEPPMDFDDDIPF
Cy5 SSB fluor CB – Cy5 fluorescence interference with SSB-bound oligo, artefact control for HCV NS3 helicase inhibitor project, biochemical, E. coli SSB, selected ChemBridge compounds. shares compounds with HCV NS3h FP. Cy5-dT15/E. coli SSB fluorescence interference; actives lie on both sides. fluorescence interference ratio at 100 µM. actives 8% (n = 240);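 active means fluorescence interference ratio at or above 1.2, signal boosting, or at or below 0.8, signal quenching; inactive means ratio between 0.8 and 1.2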;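 further: ratio of compound well signal to mean negative control signal so 1 means no effect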
Cy5 fluor confirm – Cy5-DNA-NS3h complex fluorescence interference, confirmation, artefact control for HCV NS3 helicase inhibitor project, biochemical, ChemBridge library; actives 44% (n = 240); fluorescence interference ratio at 100 µM, hits read low; shares compounds with HCV NS3h FP; Cy5-dT15 DNA/NS3h fluorescence interference counterscreen;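 active means fluorescence interference ratio at or below 0.8 quencher or at or above a set limitenhancer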;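 further: ratio of compound fluorescence to mean of negative controls so 1 means no interference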
* = called active by the depositor. This is a sample that favours compounds with a hit; in the whole collection about 6.8% have one here.

SMILES | Cy5 interf NS3h | HCV NS3h FP | others
CCOC(=O)c1c(NC(=O)c2ccc([N+](=O)[O-])cc2)sc2c1CCCCC2 | 0.98 | -10
Cc1ccc(S(=O)(=O)NCCOc2ccccc2)cc1[N+](=O)[O-] | 0.93 | 13
N#Cc1ccccc1NS(=O)(=O)c1ccccc1[N+](=O)[O-] | 1 | -4
COc1cccc(N2C(=O)C(=O)C(=C(O)c3ccccc3)C2c2cccc([N+](=O)[O-])c2)c1 (stereo unspecified) | 1 | 8
COc1ccc(CN2CCN(C(=O)CC(C)C)CC2)cc1OCc1ccccc1 | 1 | -2
Cc1ccc(CNC(=O)CN(Cc2ccccc2)S(=O)(=O)c2ccc(C)cc2)cc1 | 0.93 | 12
N/C(Cc1cccc2ccccc12)=N/OC(=O)c1ccco1 | 1.1 | 17
CC1(C)CC(=O)C2=C(C1)OC(N)=C(C#N)C2c1ccc([N+](=O)[O-])cc1 (stereo unspecified) | 0.94 | 8
O=C1C(=Cc2cccc(Cl)c2)C(=O)c2ccccc21 | 1 | 4
COc1ccccc1N1C(=O)NC(=O)/C(=C\c2ccc(O)c(O)c2)C1=O | 0.97 | 44* | HCV NS3h conf=8;SSB FP counter=20;Cy5 SSB fluor CB=0.93;Cy5 fluor confirm=1
CCN(CC)c1ccc(/C=C2/C(=O)NC(=O)N(c3ccccc3)C2=O)cc1 | 3.2* | 86* | HCV NS3h conf=30;SSB FP counter=26;Cy5 SSB fluor CB=1.6*;Cy5 fluor confirm=1.8*
O=C(Nc1ccccc1)Nc1nnc(SCc2ccc(F)cc2)s1 | 0.99 | 17
O=C(O)CCCN1C(=O)/C(=C\c2ccc(-c3ccccc3[N+](=O)[O-])o2)SC1=S | 0.82 | 37
COc1ccc2c(c1)-c1c(ssc1=S)C(C)(C)N2C(=O)c1ccccc1OC | 0.96 | 11
COc1ccc(CC(=O)Nc2ccccc2C(=O)NCC(C)C)cc1 | 1.1 | 0
O=C(Oc1ccc(Cl)cc1)c1ccccc1 | 1.2 | 54* | HCV NS3h conf=50*;SSB FP counter=60*;Cy5 SSB fluor CB=1.2;Cy5 fluor confirm=1.2*
CCc1ccc(S(=O)(=O)Nc2cc(Br)c(O)c3ccccc23)cc1 | 0.98 | 4
O=C1Nc2ccccc2/C1=N/N=C\c1ccccc1[N+](=O)[O-] | 0.59* | 33
COc1ccc(/C=C/C(=O)N(C(C)C)C(C)C)cc1Br | 1 | 8
Cc1ccc(C(NC(=O)c2ccccc2)c2c(O)ccc3ccccc23)cc1 (stereo unspecified) | 0.95 | 11
Cc1nc2ccc(NC(=S)N3c4ccccc4CC3C)cc2nc1C (stereo unspecified) | 1.1 | -1
O=C(Nc1c(C(=O)N2CCC(Cc3ccccc3)CC2)cnn1-c1ccccc1)c1cccc(F)c1 | 1 | 6
O=C1/C(=C\c2ccc(N3N=C(c4ccccc4)CC3c3ccccc3)cc2)SC(=S)N1C1CCS(=O)(=O)C1 (stereo unspecified) | 1.2* | 53* | HCV NS3h conf=29;SSB FP counter=32;Cy5 SSB fluor CB=1;Cy5 fluor confirm=0.87
O=C(Nc1ccc(Cl)cc1)Nc1nnc(Cc2ccc(Cl)cc2)s1 | 1.1 | -2
O=C(N/N=C\c1ccccc1O)/C(=C\c1cccs1)NC(=O)c1ccccc1 | 1 | 6
SMILES | Cy5 interf NS3h | HCV NS3h FP | others
CC1CCOC(c2cccc([N+](=O)[O-])c2)O1 (stereo unspecified) | 1 | 4
COc1ccc(OC)c(N2C(=O)NC(=O)C(=Cc3cccs3)C2=O)c1 | 1 | 95* | HCV NS3h conf=38;SSB FP counter=7;Cy5 SSB fluor CB=0.98;Cy5 fluor confirm=0.81
Cc1nc2ccccc2c(=O)n1/N=C\c1c(O)ccc2ccccc12 | 0.94 | -10
Cn1c(/C=C/c2ccc(C(=O)c3ccccc3)o2)nc2ccccc21 | 1.1 | 51* | HCV NS3h conf=20;SSB FP counter=25;Cy5 SSB fluor CB=0.92;Cy5 fluor confirm=0.92
CCCCOc1ccc(NC(=O)c2ccncc2)cc1 | 1.1 | 10
O=C1NC(=O)N(c2ccc(Cl)cc2)C(=O)/C1=C/c1cc(Br)c(O)c([N+](=O)[O-])c1 | 1.1 | 22 | HCV NS3h conf=43;SSB FP counter=76*;Cy5 SSB fluor CB=0.91;Cy5 fluor confirm=0.81
CN(C1=NC(=O)/C(=C\C=C\c2ccccc2)S1)c1ccc(O)cc1 | 0.97 | 52* | HCV NS3h conf=21;SSB FP counter=2;Cy5 SSB fluor CB=0.93;Cy5 fluor confirm=0.69*
COc1ccc(N2C(=O)NC(=O)/C(=C\c3ccc(O)c(Cl)c3)C2=O)cc1 | 1.1 | 47* | HCV NS3h conf=15;SSB FP counter=13;Cy5 SSB fluor CB=0.98;Cy5 fluor confirm=0.75*
C=CCN1C(=O)/C(=C\c2ccccc2OCc2ccc(Cl)cc2)SC1=S | 0.99 | 16
O=C(/C=C/c1ccc(/C=C/C(=O)c2cccc(N3C(=O)C=CC3=O)c2)cc1)c1cccc(N2C(=O)C=CC2=O)c1 | 1 | 16
O=C(c1ccc(Cl)cc1)N1CCN(c2ccc([N+](=O)[O-])c(N3CCOCC3)c2)CC1 | 0.97 | 17
CCOc1ccc2nc(SCC(=O)Nc3cccc(C)c3)sc2c1 | 0.61* | 3
CCCn1c2ccccc2c2nnc(SC(CC)C(=O)Nc3ccc(Cl)cn3)nc21 (stereo unspecified) | 0.9 | 15
COc1c(Cl)ccc(Cl)c1C(=O)Nc1c(C)cccc1C(C)C | 1.1 | 5
O=C1NC(=S)N(c2ccc(Cl)cc2)C(=O)/C1=C\c1ccc(-c2cccc(C(=O)O)c2)o1 | 1 | 72* | HCV NS3h conf=57*;SSB FP counter=98*;Cy5 SSB fluor CB=0.92;Cy5 fluor confirm=0.91
CC(=O)c1ccc2c(c1)c1ccccc1n2C | 0.98 | 18
C=CCN1C(=O)NC(=O)/C(=C\c2ccccc2OCc2ccc([N+](=O)[O-])cc2)C1=O | 0.49* | 58* | HCV NS3h conf=27;SSB FP counter=26;Cy5 SSB fluor CB=0.97;Cy5 fluor confirm=0.66*
O=C1CC(N2CCN(C(c3ccccc3)c3ccccc3)CC2)C(=O)N1c1ccc(S(=O)(=O)N2CCOCC2)cc1 (stereo unspecified) | 1 | 1
COc1ccc(C)cc1NC(=O)COc1cccc2ccccc12 | 0.86 | -6
O=C(/C=C\c1ccccc1)NC(=S)Nc1ccc([N+](=O)[O-])cc1O | 1 | 11
COc1cc(C2C3=C(CC(C)(C)CC3=O)OC3=C2C(=O)CC(C)(C)C3)cc(Br)c1OCc1ccccc1 | 0.83 | 12
COC(=O)C1CC(=O)N(c2ccc(O)cc2)C1 (stereo unspecified) | 1.1 | -1
Cc1ccc(NC(=O)c2ccccc2C(=O)O)c([N+](=O)[O-])c1 | 1 | 2
CCN(CC)c1ccc(/C=C/c2[nH]c(=O)[nH]c(=O)c2[N+](=O)[O-])c(OC)c1 | 0.92 | 54* | HCV NS3h conf=9;SSB FP counter=19;Cy5 SSB fluor CB=0.87;Cy5 fluor confirm=0.87
O=C1OC2C=CC(Br)=CC2C=C1C(=O)N1CCSC1c1ccc2c3c(cccc13)CC2 (stereo unspecified) | 1 | 13
SMILES | Cy5 interf NS3h | HCV NS3h FP | others
COc1ccc(NS(=O)(=O)c2ccc(NC(=S)NC(=O)c3sc4cc(F)ccc4c3Cl)cc2)nn1 | 0.98 | 63* | HCV NS3h conf=14;SSB FP counter=8;Cy5 SSB fluor CB=1;Cy5 fluor confirm=0.76*
COc1ccc(C2C(=C(O)c3ccc(C)cc3)C(=O)C(=O)N2c2ncc(S(=O)(=O)c3ccc([N+](=O)[O-])cc3)s2)cc1 (stereo unspecified) | 0.84 | 14
O=C1NC(=S)N(c2ccccc2)C(=O)/C1=C/c1ccc(-c2cccc(C(=O)O)c2)o1 | 1 | 83* | HCV NS3h conf=26;SSB FP counter=82*;Cy5 SSB fluor CB=0.84;Cy5 fluor confirm=0.79*
O=c1oc(-c2cccnc2)nc2ccccc12 | 1 | 3
C/C(=N/N=C1\NC(=O)C(CC(=O)Nc2ccc(Cl)cc2Cl)S1)c1ccc(Cl)cc1 (stereo unspecified) | 1.2 | -29
COc1cc(OC)c(OC)cc1/C=C1/C(=O)NC(=O)N(c2ccccc2)C1=O | 1.2* | 44* | HCV NS3h conf=3;SSB FP counter=7;Cy5 SSB fluor CB=1;Cy5 fluor confirm=1
